Several values for one entry are separate records, joined by “and”; a condition that tells them apart may be missing. Equal entries are not always repeated. Inconclusive results are not listed. A call without a number means that no potency is given here. Activity calls are given as the source filed them. Calls follow the shape of the dose curve; as a rule, active = well fitted cell-killing curve with a large enough effect in the repeat runs; inconclusive = weak or mixed curves, or effect the other way; inactive = no such curve, though single readings can be large or run the other way.
Experiment: qHTS assay for small molecule activators of the heat shock response signaling pathway - cell viability counter screen (AID 743209); also: nearly all actives have a fitted effect of over 50% in size
Settings: HSE-bla HeLa viability, CellTiter-Glo luminescence, 5 h; series mostly up to 62.6 µM
From the text: U.S. Tox21 Program National Center for Advancing Translational Sciences [NCATS] NIH Chemical Genomics Center [NCGC] U.S. Environmental Protection Agency [EPA] National Institutes of Environmental Health Sciences [NIEHS] National Toxicology Program [NTP] U.S. Food and Drug Administration [FDA] Tox21 Assay Overview: Various chemicals, environmental and physiological stress conditions may lead to the activation of heat shock response/ unfolded protein response (HSR/UPR). There are three heat shock transcription factors (HSFs) (HSF-1, -2, and -4) mediating transcriptional regulation of the human HSR. To identify the compounds that activate HSR signaling, HSE-bla HeLa cell line (Invitrogen, Carlsbad, CA, USA) containing a beta-lactamase reporter gene under the control of the heat shock response elements was used to screen Tox21 10K compound library. The cytotoxicity of the Tox21 compound library against the HSE-bla HeLa cell line was tested in parallel by measuring the cell viability using CellTiter-Glo assay (Promega, Madison, WI) in the same wells.
Tox21 Assay Protocol Summary: The CellSensor HSE-bla HeLa cells (Invitrogen, Carlsbad, CA, USA) were dispensed at 1500 cells/6uL/well into 1536-well black wall/clear bottom plates using a Multidrop combi (Thermo Fisher Scientific, Waltham, MA) dispenser. After the assay plates were incubated at 37 C and 5% CO2 overnight, 23 nL of compounds dissolved in DMSO, positive controls or DMSO only was transferred to the assay plate by a Pintool station (Kalypsys, San Diego, CA). The plates were incubated at 37 C for 5 h. After 1 uL of LiveBLAzerTM B/G FRET substrate was added using a Flying Reagent Dispenser (FRD, Beckman Coulter, Indianapolis, IN, USA), the plates were incubated at room temperature for 2.5 h, and fluorescence intensity was measured by an Envision plate reader (PerkinElmer, Shelton, CT). For cell viability readout that measures cytotoxicity, 3 ul/well of CellTiter-Glo reagent was added into the assay plates using a FRD. After 30 min incubation at room temperature, the luminescence intensity in the plates was measured using a ViewLux (PerkinElmer) plate reader.
In the case of `CN(C)CCCN1c2ccccc2Sc2ccc(C(F)(F)F)cc21`, the Potency is reported as “inactive”. With `O=C(Oc1ccccc1)c1cccc(C(=O)Oc2ccccc2)c1` the Potency was “inactive”. For `CCc1cccc(C)c1`, the Potency was “inactive”. For `C(=C/c1ccccc1)/c1ccccc1`, the Potency was “inactive”. With `CN(C)CCCN1c2ccccc2CCc2ccccc21` the Potency was “inactive”. In the case of `COC(=O)NCCC[Si](OC)(OC)OC`, the Potency is reported as “inactive”. For `CCCCCCCCCCCCCCCC`, the Potency was “inactive”. In the case of `Cc1ccc(CCn2c3c(c4cc(Cl)ccc42)CN(C)CC3)cn1`, the Potency is reported as “inactive”. In the case of `C[C@H]1O[C@@H](O[C@H]2[C@@H](O)C[C@H](O[C@H]3[C@@H](O)C[C@H](O[C@H]4CC[C@@]5(C)[C@H](CC[C@@H]6[C@@H]5C[C@@H](O)[C@]5(C)[C@@H](C7=CC(=O)OC7)CC[C@]65O)C4)O[C@@H]3C)O[C@@H]2C)C[C@H](O)[C@@H]1O`, the Potency is reported as 55 nM (active) and 13.6 nM (active). For `CC1=C(/C=C/C(C)=C/C=C/C(C)=C/C(=O)Nc2ccc(O)cc2)C(C)(C)CCC1`, the Potency was 20 µM (active) and 33.5 µM (active). In the case of `C=CCCCCCCC=C`, the Potency is reported as 49.1 µM (active). With `O=C1Nc2ccc(Cl)cc2[C@@](C#CC2CC2)(C(F)(F)F)O1` the Potency was 5.31 µM (active). With `CNC(=O)c1cc(Oc2ccc(NC(=O)Nc3ccc(Cl)c(C(F)(F)F)c3)cc2)ccn1` the Potency was “inactive”. In the case of `O=C1NC2CCCCN2C12CCN(CCCN1c3ccccc3CCc3ccc(Cl)cc31)CC2` (stereo not given), the Potency is reported as 29.8 µM (active). In the case of `CCCCCCCCCC(=O)N(C)C`, the Potency is reported as “inactive”. For `CCCCCCCCCCCCN(CCO)CCO`, the Potency was 54.7 µM (active). In the case of `CN1[C@@H]2CC[C@@H]1CC(OC(=O)C(CO)c1ccccc1)C2` (stereo not given in full), the Potency is reported as “inactive”. With `COc1ccccc1OCCNCC(O)COc1cccc2[nH]c3ccccc3c12` (stereo not given) the Potency was “inactive”. For `CC(O)C#CC(C)O` (stereo not given), the Potency was 21.7 µM (active). With `CN1[C@@H]2CC[C@H]1CC(OC(=O)C(CO)c1ccccc1)C2` (stereo not given in full) the Potency was “inactive”. For `C/C=C/C(=O)Oc1c(CCCCCC(C)C)cc([N+](=O)[O-])cc1[N+](=O)[O-]`, the Potency was 24.5 µM (active). In the case of `O=C1OC(OC(=O)c2cccnc2Nc2cccc(C(F)(F)F)c2)c2ccccc21` (stereo not given), the Potency is reported as “inactive”. With `CC(C)c1cccc(C(C)C)c1N1C(=O)c2ccc(O)cc2C1=O` the Potency was “inactive”. For `[O]=[Zr]`, the Potency was “inactive”. For `COc1ccc(-n2nc(CCC(=O)N(C)O)cc2-c2ccc(Cl)cc2)cc1`, the Potency was “inactive”. For `c1ccc(Nc2cccc3ccccc23)cc1`, the Potency was “inactive”. In the case of `CC(C)(C)CC(C)(C)c1ccccc1O`, the Potency is reported as 55.2 µM (active). For `Cc1oc(-c2ccccc2)nc1CCOc1ccc(C[C@H](Nc2ccccc2C(=O)c2ccccc2)C(=O)O)cc1`, the Potency was 21.9 µM (active). In the case of `Oc1c(Br)cc(Br)c2cccnc12`, the Potency is reported as “inactive”. In the case of `CNC(=S)NN`, the Potency is reported as 24.5 µM (active). For `CCN(CC)CCSC(=O)C(c1ccccc1)c1ccccc1`, the Potency was “inactive”. In the case of `Nc1ccc2cc3ccc(N)cc3nc2c1`, the Potency is reported as 43.6 µM (active). In the case of `Oc1ccc(-c2ccccc2)c(Cl)c1`, the Potency is reported as “inactive”. For `CC(=O)Oc1ccc(C2(c3ccc(OC(C)=O)cc3)C(=O)Nc3ccccc32)cc1`, the Potency was “inactive”. For `O=C(O)CCn1c2c(c3ccccc31)C[C@H](NS(=O)(=O)c1ccc(F)cc1)CC2`, the Potency was “inactive”. In the case of `NCCCC(O)(P(=O)(O)O)P(=O)(O)O`, the Potency is reported as “inactive”. For `CC(C)OC(=O)c1cc(C(=O)OC(C)C)cc([N+](=O)[O-])c1`, the Potency was “inactive”. In the case of `COc1cccc(CCc2ccccc2OCC(CN(C)C)OC(=O)CCC(=O)O)c1` (stereo not given), the Potency is reported as “inactive”. With `Cn1cnc2ncnc(N)c21` the Potency was “inactive”. In the case of `O=C1OC(=O)c2cccc3cccc1c23`, the Potency is reported as “inactive”.

Source: PubChem BioAssay (Tox21)
Potency is read from the fitted curve at half-maximal effect.
